Laboratory results: PubChem BioAssay AID588477 (NMMLSC, 2011)
The source made the active and inactive calls.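 How the source made its calls: active means valid curve fit with half-effect dose at most 10 µM and total binding change across doses of 30 points or more; inactive means the rest.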

Assay: small GTPase nucleotide-binding inhibition, multiplex panel – biochemical, round 1 SAR, Mg buffer, multiplex flow cytometry, selectivity assay for Cdc42 probe extension project, SAR follow-up (AID 588477)
Conditions: GST-GTPase beads, Bodipy-GTP binding, Rac constitutively active; series mostly up to 100 µM

outcome, inactive:
NS(=O)(=O)c1ccc(N2N=C(c3ccccc3)CC2c2ccccc2)cc1 (stereo not drawn)
COc1ccc(C2CC(c3ccccc3)=NN2c2ccc(S(N)(=O)=O)cc2)cc1 (stereo not drawn)
O=C(C#Cc1ccccc1)c1cccc([N+](=O)[O-])c1
